# According to PubChem BioAssay (NCI):
# This is part of a sample that, as a whole, favours compounds with a hit. Of some 83,000 tested, about 20% had one in any assay.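 Each cell line was grown in a 96-well plate and treated with one concentration of compound for 48 hours. Values below 10 were considered active.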 Values without a mark were called inactive. Active and inactive are the calls of the source.
# Columns and labels:
# Assay in all cases: NCI-60 one-dose screen, 48 h (100 = growth as untreated, 0 = no growth, -100 = all killed)
# Conditions in all cases: 10 µM
# 786-0 renal = system: 786-0 renal
# MALME-3M melanoma = system: MALME-3M melanoma
# EKVX NSCLC = system: EKVX NSCLC
# SN12C renal = system: SN12C renal
# TK-10 renal = system: TK-10 renal
# ACHN renal = system: ACHN renal
# A498 renal = system: A498 renal
# CCRF-CEM leukemia = system: CCRF-CEM leukemia
# RPMI-8226 leukemia = system: RPMI-8226 leukemia
# OVCAR-5 ovarian = system: OVCAR-5 ovarian
# OVCAR-4 ovarian = system: OVCAR-4 ovarian
# IGROV1 ovarian = system: IGROV1 ovarian
# OVCAR-3 ovarian = system: OVCAR-3 ovarian
# NCI/ADR-RES ovarian = system: NCI/ADR-RES ovarian
# BT-549 breast = system: BT-549 breast
# MDA-MB-435 melanoma = system: MDA-MB-435 melanoma
# MCF7 breast = system: MCF7 breast
# HCT-116 colon = system: HCT-116 colon
# HCC-2998 colon = system: HCC-2998 colon
# KM12 colon = system: KM12 colon
SMILES,growth (786-0 renal),growth (MALME-3M melanoma),growth (EKVX NSCLC),growth (SN12C renal),growth (TK-10 renal),growth (ACHN renal),growth (A498 renal),growth (CCRF-CEM leukemia),growth (RPMI-8226 leukemia),growth (OVCAR-5 ovarian),growth (OVCAR-4 ovarian),growth (IGROV1 ovarian),growth (OVCAR-3 ovarian),growth (NCI/ADR-RES ovarian),growth (BT-549 breast),growth (MDA-MB-435 melanoma),growth (MCF7 breast),growth (HCT-116 colon),growth (HCC-2998 colon),growth (KM12 colon)
COc1cc2cc(C(=O)N3C[C@@H](CCl)c4c3cc(OC(=O)N3CCN(C(=O)CCC(=O)N5CCN(C)CC5)[C@@H]5CSSC[C@@H]53)c3ccccc43)[nH]c2c(OC)c1OC,-80.9% (active),-99.3% (active),-84.6% (active),-37.7% (active),5.55% (active),-31.6% (active),-10.8% (active),25.2%,6.09% (active),-35.6% (active),-6.42% (active),-50.7% (active),16.4%,-56.6% (active),-81.3% (active),3.09% (active),-92.4% (active),-77.5% (active),-99.1% (active),-74.6% (active)
COP(=O)(CC(F)(F)C(F)(F)F)OC,-3% (active),-59.1% (active),81.1%,76.2%,-40.6% (active),-97.6% (active),131%,5.28% (active),12.3%,68.9%,-13.4% (active),50.2%,-3.42% (active),61.8%,37.3%,9.6% (active),3.91% (active),-60.6% (active),91%,94.6%
CC[C@]12C=CCN3CC[C@@]4(c5ccc(OC)cc5N(C)[C@H]4[C@@](O)(C(=O)OC)[C@@H]1OC(=O)CCCC[P+](c1ccc(C)cc1)(c1ccc(C)cc1)c1ccc(C)cc1)[C@@H]32,-91% (active),-96% (active),-93.8% (active),-88.5% (active),-91.3% (active),-99.3% (active),-90.9% (active),-72.4% (active),-46% (active),-96% (active),-68.9% (active),-91.8% (active),-77.1% (active),71.8%,-97% (active),-86.8% (active),-81.2% (active),-93.5% (active),-85.8% (active),-73.6% (active)
CC12OOC(C)(OO1)C2CCC(=O)NCCCNc1ccnc2cc(Cl)ccc12 (stereo not given),-12.2% (active),-94.6% (active),85.6%,91.9%,23.4%,-100% (active),114%,3.13% (active),39%,84.4%,-42.2% (active),67.1%,-49.6% (active),99.9%,121%,93.8%,58.1%,3.56% (active),106%,86.4%
COC(=O)CCn1c(-c2ccc(-n3cc(-c4ccc(O[C@H]5O[C@@H]6OC7(C)CC[C@H]8[C@H](C)CC[C@@H]([C@H]5C)[C@@]68OO7)cc4)nn3)cc2)nc2ccccc21,32.3%,0.0576% (active),23.5%,16.3%,30.4%,8.18% (active),74.4%,28.1%,20.3%,36.6%,34.2%,21.7%,20.4%,16.2%,-7.77% (active),24.5%,11.1%,11.6%,38.5%,18%
COc1ccc(/C=C/C(=O)c2nc3ccccc3n2Cc2ccc(Br)cc2)cc1,64.7%,73.1%,52.5%,90.4%,110%,77.5%,122%,18.7%,22.5%,89.6%,66.1%,65.8%,60%,61.5%,70.3%,61.1%,9.99% (active),32%,54.2%,61.5%
CC1=C(COCCOC(=O)c2ccc(S(=O)(=O)F)cc2)C2=C(C)C3(CC3)[C@@](C)(O)C(=O)C2=C1,-3.81% (active),-78.2% (active),-32.7% (active),-19.9% (active),7.99% (active),-19.3% (active),-16.9% (active),15.8%,76.4%,-43.7% (active),-23% (active),-24.3% (active),9.3% (active),-43.2% (active),-83% (active),3.24% (active),10.9%,6.93% (active),-83.5% (active),29.6%
CC12CCC3(CCC(=O)NCCCNc4ccnc5cc(Cl)ccc45)[C@@](C)(OO[C@]3(C)O1)O2,-22.7% (active),17.5%,4.65% (active),-15.1% (active),-17.8% (active),-10.1% (active),85.3%,3.78% (active),22.2%,4.68% (active),33.1%,-23.3% (active),30.8%,-14.7% (active),-7.38% (active),18.3%,9.36% (active),9.58% (active),22.8%,9.24% (active)
C[C@H]1[C@H](OC(=O)CCC(=O)Nc2cnccn2)O[C@@H]2OC3(C)CC[C@H]4[C@H](C)CC[C@@H]1[C@@]24OO3,53.6%,27.5%,38.4%,45.3%,42.2%,25.4%,101%,35.4%,21.5%,35.2%,44.1%,25.7%,34.6%,19.1%,24%,16.1%,24.4%,14.6%,63.5%,22.3%
C[C@H]1[C@H](OC(=O)CCC(=O)N(CCCc2cn(-c3ccc(CN4CCOCC4)cc3)nn2)CCNc2ccnc3cc(Cl)ccc23)O[C@@H]2OC3(C)CC[C@H]4[C@H](C)CC[C@@H]1[C@@]24OO3,-65% (active),-90% (active),49%,23.2%,48.8%,23.1%,93.6%,8.19% (active),3.71% (active),42.1%,45.9%,38%,38.3%,26.1%,5.43% (active),18.4%,11.2%,-8.13% (active),40.1%,24.7%
C[C@H]1[C@H](OC(=O)CCC(=O)N(CCCc2cn(-c3ccc(C#N)cc3)nn2)CCNc2ccnc3cc(Cl)ccc23)O[C@@H]2OC3(C)CC[C@H]4[C@H](C)CC[C@@H]1[C@@]24OO3,50.7%,13.3%,53%,58.9%,54.2%,44.5%,110%,15%,27%,54.5%,41.9%,44.5%,45.2%,28.4%,24.2%,28.8%,-28% (active),21.9%,70.3%,31.4%
CC[C@]12C=CCN3CC[C@@]4(c5ccc(OC)cc5N(C)[C@H]4[C@@](O)(C(=O)OC)[C@@H]1OC(=O)CCC[P+](c1ccc(C)cc1)(c1ccc(C)cc1)c1ccc(C)cc1)[C@@H]32,-88% (active),-94.4% (active),-94.7% (active),-88.1% (active),-88.5% (active),-97.8% (active),-88.6% (active),-67% (active),-56.3% (active),-95.9% (active),-73.5% (active),-89.5% (active),-61.9% (active),18.1%,-96.9% (active),-57.5% (active),-76.3% (active),-93.4% (active),-91.4% (active),-76.1% (active)
CCOP(=O)(CC(F)(F)C(F)(F)F)OCC,15.2%,-70.4% (active),89.5%,62.1%,17%,-23.1% (active),126%,8.28% (active),7.92% (active),50.7%,-14.9% (active),60.2%,-61.5% (active),14%,49%,18.4%,9.98% (active),-70.7% (active),86.3%,89.3%
CC(C)C[C@H](NC(=O)CNC(=O)C[C@H]1O[C@@H]2OC3(C)CC[C@H]4[C@H](C)CC[C@@H]([C@H]1C)[C@@]24OO3)B(O)O,21%,-56.5% (active),26.7%,-53.1% (active),12.1%,7.48% (active),43.1%,-9.96% (active),-14.5% (active),-28.3% (active),22.1%,2.58% (active),-12.4% (active),94.2%,-83.5% (active),-61.2% (active),19.1%,-72.3% (active),-95.1% (active),-15.4% (active)
CC12OOC(C)(OO1)C2CCC(=O)NCCNc1ccnc2cc(Cl)ccc12 (stereo not given),107%,89.7%,88.6%,99.4%,121%,97%,106%,80.6%,78.8%,102%,96.8%,89.2%,97.3%,98.3%,106%,97.7%,82.3%,100%,99.7%,101%
